Data on five compounds can be found in PubChem BioAssay.

The nature of assay [1]: small molecules captured by biotinylated probe aFSTL3 – biochemical, small-molecule microarray, fluorescence 635/667, stem cell growth factor project, primary screen (AID 1064).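 Further: measures binding of the biotinylated anti-FSTL3 antibody to printed compounds.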 The following applies: higher = more signal.
Assay [2] can be described thus: binders from COS7 lysate, DM2A8 probe, primary screen, torsin A project, cell lysate, small-molecule microarray, fluorescence 635/667 (AID 1065). The following applies: higher = more signal, COS7 lysate expressing mutant human TOR1A.
Assay [3] is described as follows: small molecules captured by biotinylated probe aFGF2 – biochemical, small-molecule microarray, fluorescence 635/667, stem cell growth factor project, primary screen (AID 1067).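 Further: measures binding of biotinylated aFGF2 protein to printed compounds on slides; z-score merges feature fluorescence and signal-to-noise across triplicate slides.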 The following applies: higher = more signal.
Assay [4] in a line: small molecules captured by biotinylated probe aFGF10 – biochemical, small-molecule microarray, fluorescence 635/667, stem cell growth factor project, primary screen (AID 1071).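 Further: score merges 667 nm spot intensity and signal to noise from triplicate slides.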 Conditions: higher = more signal.
For assay [5], the target named is Neurogenic locus notch homolog protein 2 (Homo sapiens) (UniProt Q04721). Put plainly: small molecules binding Notch2 protein – biochemical, small-molecule microarray, 635 nm fluorescence, stem cell growth factors, primary screen (AID 1073). The following applies: higher = more signal.
Assay [6] has as its target Pro-neuregulin-1, membrane-bound isoform (Homo sapiens) (UniProt Q02297). Put plainly: small molecules binding neuregulin-1 protein – biochemical, small-molecule microarray, fluorescence 635/667, psychiatric disease protein project, primary screen (AID 1075).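 Further: score combines 667 nm spot fluorescence with signal to noise.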 Conditions: NRG1 binding, 635 nm fluorescence, higher = more signal.
The subject of assay [7] is Neuregulin-1 EGF-like domain. Put plainly: small molecules binding NRG1 EGF domain – biochemical, small-molecule microarray, 635 nm fluorescence, primary screen (AID 1081).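 Further: binding of the protein to compounds printed on small-molecule microarray slides.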 Conditions: higher = more signal.
A short description of assay [8]: FRG1 expression reporter modulators in myotubes – cell-based, C2C12 myotubes, firefly/Renilla luciferase, luminescence, FRG1 inhibition for FSHD, primary screen (AID 1084). The following applies: FRG1 promoter luciferase, higher = more signal, called active from +8 up or from −8 down.
Assay [9] can be described thus: small molecules captured by biotinylated probe aFST – biochemical, small-molecule microarray, fluorescence 635/667, stem cell growth factor project, primary screen (AID 1086).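 Further: score merges 667 nm fluorescence with signal-to-noise of each printed compound spot.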 Conditions: higher = more signal.
Assay [10] can be described thus: binders of probe aHhip on microarray, primary screen, stem cell growth factor project, biochemical, small-molecule microarray, fluorescence 635/667 (AID 1087).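 Further: score merges spot fluorescence at 667nm with spot signal to noise ratio.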 The following applies: higher = more signal.
The subject of assay [11] is PRMT1 (protein arginine N-methyltransferase 1). Put plainly: small molecules binding arginine methyltransferase PRMT1 – biochemical, small-molecule microarray, 635 nm fluorescence, primary screen (AID 1088).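 Further: binding of Prmt1 protein to compounds spotted on small-molecule microarray slides.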 The following applies: higher = more signal.
The nature of assay [12]: growth effects on S. cerevisiae YJM789 – YJM789 clinical isolate, OD600, 24 h, basal, primary screen (AID 1089).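 Further: growth of clinical yeast isolate S. cerevisiae YJM 789 seeded 1000 cells per well; test concentration not given here.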 The following applies: higher = more signal, called active from +8 up or from −8 down.
The nature of assay [13]: S. pombe growth modifiers, basal conditions – strain 972, OD600, 24 h, no modulator, primary screen (AID 1090).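 Further: basal condition with compound alone and no growth modifier present; test concentration not given here.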 Conditions: S. pombe 972 growth, higher = more signal, called active from +8 up or from −8 down.
Assay [14] can be described thus: budding yeast growth modifiers under rapamycin – strain BY4716, OD600, 96 h, primary screen (AID 1091). Further: test concentration not given here. The following applies: S. cerevisiae BY4716 + rapamycin, higher = more signal, called active from +8 up or from −8 down.
In assay [15] the target is Torsin-1A-interacting protein 2 (Homo sapiens) (UniProt Q8NFQ8). Briefly: small molecules binding lysate-expressed LULL1 – cell lysate, human LULL1 lysate, 635/667 nm fluorescence, primary screen (AID 1092).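 Further: probe is lysate of COS7 cells overexpressing human LULL1; score merges per-feature 667 nm fluorescence with signal-to-noise.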 Conditions: small-molecule microarray, hLULL1 lysate binding, 635 nm fluorescence; higher = more signal.
Chain of Torsin-1A-interacting protein 2 (Homo sapiens) (Q8NFQ8 whole entry, looked up): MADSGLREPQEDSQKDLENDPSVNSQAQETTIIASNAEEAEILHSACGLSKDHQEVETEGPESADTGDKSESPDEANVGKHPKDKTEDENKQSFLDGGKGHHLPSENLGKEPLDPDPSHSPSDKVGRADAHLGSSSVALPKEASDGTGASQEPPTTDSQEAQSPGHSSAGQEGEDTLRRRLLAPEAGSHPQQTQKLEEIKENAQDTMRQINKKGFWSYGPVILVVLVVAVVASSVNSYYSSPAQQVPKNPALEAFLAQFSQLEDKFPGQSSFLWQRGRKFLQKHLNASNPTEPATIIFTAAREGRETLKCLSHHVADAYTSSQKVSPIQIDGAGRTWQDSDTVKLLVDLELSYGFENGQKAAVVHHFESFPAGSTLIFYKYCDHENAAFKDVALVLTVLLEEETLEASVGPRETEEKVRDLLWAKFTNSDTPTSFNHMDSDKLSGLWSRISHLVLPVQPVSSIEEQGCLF
Assay [16] is described as follows: optical density change of DRC41 E. coli – strain DRC41, OD650, 24 h, E. coli filamentation project, primary screen (AID 1093).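 Further: MC1000 strain lacking acrAB efflux and sulA so SOS filamentation is blocked; test concentration not given here.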 Conditions: E. coli DRC41 growth, higher = more signal, called active from +8 up or from −8 down.
Assay [17] can be described thus: probe aLefty2 binding to arrayed compounds – biochemical, biotinylated probe, 635/667 nm fluorescence, primary screen (AID 1094).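 Further: score merges spot fluorescence near 667 nm with spot signal-to-noise ratio.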 The following applies: small-molecule microarray, higher = more signal.
The subject of assay [18] is Noggin (protein binding on small-molecule microarray). Put plainly: small molecules binding Noggin protein – biochemical, 635/667 nm fluorescence, primary screen (AID 1095).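 Further: score merges 667 nm feature fluorescence with signal to noise over triplicate slides.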 Conditions: 635 nm fluorescence, higher = more signal.
Assay [19] deals with Neurogenic locus notch homolog protein 3 (Homo sapiens) (UniProt Q9UM47). Put plainly: small molecules binding NOTCH3 protein – biochemical, 635/667 nm fluorescence, primary screen (AID 1096). Conditions: small-molecule microarray, 635 nm fluorescence, higher = more signal.
Chain of Neurogenic locus notch homolog protein 3 (Homo sapiens) (Q9UM47 whole entry, looked up): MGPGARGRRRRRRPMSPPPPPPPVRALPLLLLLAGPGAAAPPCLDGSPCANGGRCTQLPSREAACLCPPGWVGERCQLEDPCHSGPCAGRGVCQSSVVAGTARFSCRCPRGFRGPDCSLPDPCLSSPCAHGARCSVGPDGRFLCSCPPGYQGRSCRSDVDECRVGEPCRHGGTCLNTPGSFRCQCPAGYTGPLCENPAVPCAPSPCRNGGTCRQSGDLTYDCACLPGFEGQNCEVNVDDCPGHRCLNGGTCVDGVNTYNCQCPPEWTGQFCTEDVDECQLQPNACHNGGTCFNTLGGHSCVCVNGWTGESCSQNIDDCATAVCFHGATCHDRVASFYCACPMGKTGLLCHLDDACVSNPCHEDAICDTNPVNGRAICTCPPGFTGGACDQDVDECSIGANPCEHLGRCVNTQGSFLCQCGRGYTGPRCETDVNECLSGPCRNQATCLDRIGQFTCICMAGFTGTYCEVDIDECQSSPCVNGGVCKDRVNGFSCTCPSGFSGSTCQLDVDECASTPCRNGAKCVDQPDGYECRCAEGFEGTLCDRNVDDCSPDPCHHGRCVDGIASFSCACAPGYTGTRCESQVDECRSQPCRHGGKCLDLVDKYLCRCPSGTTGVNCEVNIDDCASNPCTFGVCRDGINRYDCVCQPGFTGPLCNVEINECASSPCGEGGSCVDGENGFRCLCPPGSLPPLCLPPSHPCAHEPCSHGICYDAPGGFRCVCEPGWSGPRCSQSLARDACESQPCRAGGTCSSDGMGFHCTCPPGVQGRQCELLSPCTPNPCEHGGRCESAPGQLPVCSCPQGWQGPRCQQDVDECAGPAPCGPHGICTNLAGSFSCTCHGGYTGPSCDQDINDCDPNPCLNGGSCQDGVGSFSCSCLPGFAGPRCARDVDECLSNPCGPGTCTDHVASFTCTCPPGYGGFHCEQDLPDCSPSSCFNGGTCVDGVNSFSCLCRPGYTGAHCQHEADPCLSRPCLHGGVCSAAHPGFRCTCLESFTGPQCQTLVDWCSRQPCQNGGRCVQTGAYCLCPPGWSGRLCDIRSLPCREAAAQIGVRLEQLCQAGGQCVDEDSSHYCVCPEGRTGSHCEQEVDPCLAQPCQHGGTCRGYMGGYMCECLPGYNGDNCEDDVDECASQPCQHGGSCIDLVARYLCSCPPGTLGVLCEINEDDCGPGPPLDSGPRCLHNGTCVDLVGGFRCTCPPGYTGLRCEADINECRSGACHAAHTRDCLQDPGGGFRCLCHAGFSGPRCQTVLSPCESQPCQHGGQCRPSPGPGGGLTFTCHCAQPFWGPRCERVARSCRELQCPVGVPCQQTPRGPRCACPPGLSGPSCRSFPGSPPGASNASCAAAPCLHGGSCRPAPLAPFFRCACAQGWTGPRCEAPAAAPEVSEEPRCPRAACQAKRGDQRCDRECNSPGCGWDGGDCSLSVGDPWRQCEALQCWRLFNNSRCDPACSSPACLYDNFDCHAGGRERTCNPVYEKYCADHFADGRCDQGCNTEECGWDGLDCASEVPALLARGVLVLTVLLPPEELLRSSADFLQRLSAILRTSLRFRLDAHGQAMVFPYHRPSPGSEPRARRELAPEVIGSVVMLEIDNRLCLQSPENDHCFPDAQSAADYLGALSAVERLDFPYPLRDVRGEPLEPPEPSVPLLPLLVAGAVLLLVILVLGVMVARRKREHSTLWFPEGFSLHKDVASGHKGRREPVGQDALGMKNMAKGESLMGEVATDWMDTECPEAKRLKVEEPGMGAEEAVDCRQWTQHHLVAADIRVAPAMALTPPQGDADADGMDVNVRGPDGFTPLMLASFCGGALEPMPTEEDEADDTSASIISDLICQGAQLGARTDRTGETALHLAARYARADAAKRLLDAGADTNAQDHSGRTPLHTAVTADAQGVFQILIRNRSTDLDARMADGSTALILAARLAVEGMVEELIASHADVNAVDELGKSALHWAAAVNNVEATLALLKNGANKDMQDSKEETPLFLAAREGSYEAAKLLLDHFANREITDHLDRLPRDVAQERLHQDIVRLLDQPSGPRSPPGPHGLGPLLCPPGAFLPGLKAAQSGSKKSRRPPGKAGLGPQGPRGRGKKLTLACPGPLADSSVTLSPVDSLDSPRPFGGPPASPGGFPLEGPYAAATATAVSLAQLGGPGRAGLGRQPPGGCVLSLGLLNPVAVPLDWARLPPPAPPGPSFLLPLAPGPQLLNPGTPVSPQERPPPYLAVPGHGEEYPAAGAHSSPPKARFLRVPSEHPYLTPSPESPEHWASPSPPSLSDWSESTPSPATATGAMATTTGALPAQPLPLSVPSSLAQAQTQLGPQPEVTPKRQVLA
Assay [20] is described as follows: probe aEGFR binding to arrayed compounds – biochemical, biotinylated probe, 635/667 nm fluorescence, primary screen (AID 1097).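 Further: probe is a biotinylated anti-EGFR antibody binding compounds printed on slides; score combines fluorescence near 667 nm and signal to noise of each spot.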 The following applies: small-molecule microarray, higher = more signal.

Activity calls are given as the source filed them.

Chain of Pro-neuregulin-1, membrane-bound isoform (Homo sapiens) (Q02297 whole entry, looked up, the tested form may be a part, canonical isoform): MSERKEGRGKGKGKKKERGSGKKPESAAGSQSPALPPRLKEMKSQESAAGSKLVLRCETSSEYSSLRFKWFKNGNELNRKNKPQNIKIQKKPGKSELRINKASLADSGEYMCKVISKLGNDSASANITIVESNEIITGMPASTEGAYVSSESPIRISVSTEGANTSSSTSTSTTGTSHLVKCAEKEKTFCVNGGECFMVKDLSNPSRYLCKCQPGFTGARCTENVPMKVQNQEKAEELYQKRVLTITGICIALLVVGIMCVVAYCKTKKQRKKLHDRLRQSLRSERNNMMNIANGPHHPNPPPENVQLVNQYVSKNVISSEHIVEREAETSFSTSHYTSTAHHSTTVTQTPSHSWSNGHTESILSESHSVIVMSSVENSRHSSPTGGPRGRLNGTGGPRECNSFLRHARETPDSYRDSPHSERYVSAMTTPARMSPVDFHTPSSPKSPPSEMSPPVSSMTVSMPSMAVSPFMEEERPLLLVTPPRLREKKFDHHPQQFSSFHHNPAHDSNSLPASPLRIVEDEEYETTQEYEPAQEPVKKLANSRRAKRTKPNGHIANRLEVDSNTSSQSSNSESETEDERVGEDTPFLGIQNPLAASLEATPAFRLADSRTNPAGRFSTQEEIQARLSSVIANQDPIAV

Consider `CO[C@]12C=C(Br)[C@@H](C[C@@H]1c1cccc(C)c1)[C@@]1(CO1)C2=O`, for which the composite z-score in [1] was -0.233; in [2], 0.0322; in [3] it was -0.0718; in assay [4] it was 0.211; in [5], -0.217; in [6], 0.518. The composite z-score in assay [7] is 0.0046; in assay [9], -0.221; in assay [10] it was -0.0708; in assay [11], 0.435; in assay [15], 0.469; in assay [17], -0.145. Moreover, the composite z-score in [18] was 0.569; in assay [19], 0.537; in assay [20], -0.115. Moreover, the z-score is 1.22 (inactive) in assay [8]; -0.354 (inactive) in [12]; -5.17 (inactive) in assay [13]; -1.67 (inactive) in assay [14]; -0.0461 (inactive) in assay [16].
With `C=C(/C(=C/C[C@@H](OC(C)=O)c1cccc(OCCO)c1)c1cc(C(=O)OC)ccc1OC)C(C)C`, the composite z-score in assay [1] is -0.367; in assay [2] it was 1.11; in assay [3], -0.0799; in assay [4] it was 0.451; in assay [5], -0.114; in [6] it was -0.202. Also, the composite z-score in assay [7] was found to be 0.938; in [9], 0.313; in assay [10], 0.0373; in assay [11], 1.07; in [15] it was 1.69; in assay [17] it was 0.0347. For the same compound, the composite z-score in [18] was 0.575; in assay [19] it was 0.666; in [20], -0.0987. Besides, the z-score in assay [8] was 0.608 (inactive); in assay [12] it was -0.373 (inactive); in [13], 0.114 (inactive); in [14], -0.87 (inactive); in [16], 0.251 (inactive).
For the compound `CCOC(=O)C[C@H]1[C@H](OC(=O)c2ccccc2-c2ccccc2)[C@@H](NC(=O)C2CCCCC2)c2cc(OCCCO)ccc2N1C(=O)Cc1ccc(OC)cc1`, the composite z-score in [1] was 0.0253; in [2] it was 0.154; in assay [3] it was -0.0636; in [4], 0.253; in assay [5], 0.231; in assay [6] it was -0.0991. Further, the composite z-score was -0.163 in assay [7]; 0.169 in [9]; -0.12 in [10]; 0.143 in assay [11]; 0.735 in assay [15]; -0.132 in assay [17]. Further, the results for the composite z-score in [18], in [19] and in [20] were 0.159, -0.292 and -0.139, respectively. Moreover, the z-score in [8] was 0.277 (inactive); in assay [12] it was -0.93 (inactive); in assay [13], -0.0289 (inactive); in assay [14], -0.144 (inactive); in assay [16], -1.05 (inactive).
For `CC(C)[Si](C#CCCCC#N)(O[C@H](c1ccccc1)c1cn([C@H](CO)Cc2ccccc2)nn1)C(C)C`, the composite z-score in [1] was -0.436; in assay [2] it was 1.22; in [3], -0.168; in [4], 0.202; in assay [5], 0.873; in [6] it was 1.44. The composite z-score is 1.21 in [7]; -0.337 in assay [9]; 0.0373 in [10]; 0.848 in assay [11]; 1.25 in assay [15]; -0.181 in assay [17]. The composite z-score in assay [18] was 0.349; in assay [19], 1.02; in [20], -0.0843. Further, the z-score in [8] is -0.325 (inactive); in assay [12], -2.62 (inactive); in assay [13] it was -11.3 (active); in assay [14], -4.64 (inactive); in assay [16] it was 1.4 (inactive).
Turning to `C=C(/C(=C/C[C@H](OC(C)=O)c1cccc(OCCO)c1)c1cnc2ccccc2c1)C(C)C`, the composite z-score in assay [1] is -0.104; in assay [2] it was 0.21; in [3], -0.108; in [4] it was 0.459; in assay [5], 1.56; in [6] it was 0.35. The composite z-score in [7] was 0.914; in assay [9], -0.241; in [10], -0.0618; in assay [11], 0.684; in [15], 1.03; in [17], -0.0888. In addition, the composite z-score is 0.608 in assay [18], 0.778 in assay [19] and 0.386 in [20]. For the same compound, the z-score was -0.127 (inactive) in assay [8]; 1.9 (inactive) in assay [12]; -0.3 (inactive) in [13]; 1.35 (inactive) in assay [14]; 0.172 (inactive) in [16].
